# Rows were chosen to be rich in hits. Some 12% of all compounds tested hit in one or more screens of this group.
# D1 allo mod – D1 dopamine receptor (human) allosteric modulation | B-score at 10 µM | HEK293 D1, CRE-luciferase, dopamine EC30 potentiation; actives deviate in either direction | hit rate 5.9% among 58,000;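 active = luminescence count or its row- and column-corrected plate score outside the 99.7% band of the plate's sample wells, on either side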
# PostGolgi yeast – growth inhibition of a yeast mutant, post-Golgi transport screen; post-Golgi transport phenotypic cell assay; inhibition, % at 10 µM; hit rate 0.9% among 98,000;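 note: yeast cells grown in 1536-well plates; yeast grown about 18 h at 30C before absorbance read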
# Cav32 inh – blocks human Cav3.2 T-type calcium channel; O95180; Cav3.2-expressing cells, Fluo-4 calcium fluorescence FDSS; stronger effect = lower value; B-score at 10 µM; hit rate 4% among 100,000; AID 449739;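 active = single-dose well whose peak fluorescence ratio is a statistical outlier from its plate by either plate-standardised score or position-corrected B-score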
# PostGolgi ctrl – inhibits growth of the yeast control strain | efflux-deficient yeast background strain, growth absorbance A615, 16 h | hit rate 5% among 98,000 | AID 738 | inhibition, % at 10 µM
# PLAP act – activates human placental alkaline phosphatase; P05187; purified PLAP enzyme, luminescent substrate read-out; stronger effect = higher value; activation fold at 20 µM; hit rate 1.2% among 96,000; in the data active = activation fold above about 2
# DAT uptake mod – modulates human dopamine transporter uptake under cocaine. LLC-PK1 hDAT cells, [14C]-dopamine uptake with cocaine IC80; actives deviate in either direction. hit rate 1.3% among 110,000. B-score at 10 µM;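 active = Z score or B-score, a plate-position-corrected score, falls beyond the plate's 99.7% confidence bounds, in either direction; inactive = both scores lie inside the 99.7% bounds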
# Target sequence (Q01959 whole entry, looked up): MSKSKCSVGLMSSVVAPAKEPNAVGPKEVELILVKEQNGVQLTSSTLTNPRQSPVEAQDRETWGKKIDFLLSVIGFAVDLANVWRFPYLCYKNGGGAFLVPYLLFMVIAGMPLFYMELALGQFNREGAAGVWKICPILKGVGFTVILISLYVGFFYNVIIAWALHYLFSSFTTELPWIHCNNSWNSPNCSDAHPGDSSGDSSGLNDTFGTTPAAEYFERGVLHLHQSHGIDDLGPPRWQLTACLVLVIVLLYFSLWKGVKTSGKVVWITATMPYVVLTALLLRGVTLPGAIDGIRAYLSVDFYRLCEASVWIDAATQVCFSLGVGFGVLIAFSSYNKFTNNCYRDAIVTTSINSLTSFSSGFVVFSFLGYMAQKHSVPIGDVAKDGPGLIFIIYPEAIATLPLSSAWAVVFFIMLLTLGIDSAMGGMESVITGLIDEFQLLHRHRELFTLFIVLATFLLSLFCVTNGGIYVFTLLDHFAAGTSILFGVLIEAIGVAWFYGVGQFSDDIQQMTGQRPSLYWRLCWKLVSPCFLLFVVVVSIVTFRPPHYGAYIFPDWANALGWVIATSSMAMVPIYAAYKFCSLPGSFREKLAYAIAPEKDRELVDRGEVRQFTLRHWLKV
# A number is an active result; 0 = inactive; - = no result shown. Cut-off read from the data, not from the text of the source, unless noted: active = inhibition above about 30%; inactive = the rest.
SMILES,D1 allo mod,PostGolgi yeast,Cav32 inh,PostGolgi ctrl,PLAP act,DAT uptake mod
CCCCCCc1ccc(-c2ncc(N)cn2)cc1,0,0,0,32,0,0
O=C(CSc1nnc2c3ccccc3c3ccccc3c2n1)Nc1ccccc1,-,0,-,45,0,-
CN(Cc1ccccc1)C(=O)CC(c1ccccc1)c1cc(Cl)ccc1O (stereo not drawn),-,0,-,0,0,-
CCC(OC(=O)c1cc2sccc2n1C)C(=O)NCc1ccco1 (stereo not drawn),0,103,0,99,0,0
O=C(NCc1ccc(Cl)cc1Cl)c1ccccn1,0,0,0,0,0,0
CC1CCN(S(=O)(=O)c2ccc(S(=O)(=O)NCC(=O)C(C)(C)C)cc2)CC1,0,0,0,0,0,0
CS(=O)(=O)N(CC(=O)N1CCN(c2ccccc2F)CC1)c1cc(C(F)(F)F)ccc1Cl,0,0,0,0,0,0
Cc1ccc(-n2c(Cc3cccs3)nnc2SCC(N)=O)cc1,-,0,0,0,0,0
Cc1cccc(NC(=O)Cn2cnc3ccccc3c2=O)c1C,-,0,0,0,0,0
C=C(C)CN1C(=O)C(O)(CC(=O)c2ccc3c(c2)OCCO3)c2ccccc21 (stereo not drawn),0,0,0,41,0,0
CCOC(=O)C[C@H]1c2ccccc2S(=O)(=O)N1c1cccc(OC)c1,-,-,0,-,-,0
CCC1SC2=NC(C)=C(C(=O)OC)C(c3ccc(C)cc3)N2C1=O (stereo not drawn),0,0,0,42.4,0,0
COc1cc(S(=O)(=O)N2CCN(C(=O)c3ccccc3F)CC2)c(OC)cc1NC(C)=O,0,0,0,0,0,0
CCOC(=O)c1ccc(NC(=O)CN(Cc2ccc(Cl)cc2)S(C)(=O)=O)cc1,-,0,0,0,0,0
O=C(Nc1ccc(Cl)cc1)N1CCN(c2ccc3nnc(-c4ccc(F)cc4)n3n2)CC1,0,0,0,0,0,2.8
Cc1ccc(CNC(=O)[C@H]2C[C@@H]2[C@H](NP(=O)(c2ccccc2)c2ccccc2)c2ccccc2)o1,-,-,0,-,-,0
Cc1ccccc1Cn1nnc(C(=O)Nc2cccc(C)c2C)c1N,0,0,-,0,0,-
O=C(O)/C=C/c1ccc(Cn2ccnc2)cc1,-,-,-,-,-,0
CC(=O)c1cc(C#N)c(SCc2ccccc2C#N)nc1C,-,-,0,-,-,0
COC(=O)c1ccc(C(NC(=O)OCc2ccccc2)/C(F)=C/[C@@H](C)C(=O)NCc2ccc(OC)c(OC)c2)cc1 (stereo partly drawn),-,-,0,-,-,0
Cc1cccc(-c2nnc(NC(=O)c3ccc(Cl)cc3)o2)c1,0,94,-4.4,81,0,0
O=C(C1CCN(S(=O)(=O)c2cccc3cccnc23)CC1)N1CCN(c2ccccc2)CC1,0,0,0,0,0,0
C=CCn1c(SCC#N)nc2ccccc2c1=O,0,0,0,0,0,0
COc1ccc(-c2[nH]ncc2/C=C(\C#N)C(=O)NC2CC2)cc1,-,0,0,0,2.6,0
Cc1noc(C)c1S(=O)(=O)N1CCC(C(=O)N2CCC(N3CCCCC3)CC2)CC1,0,0,-,0,0,-
SMILES,D1 allo mod,PostGolgi yeast,Cav32 inh,PostGolgi ctrl,PLAP act,DAT uptake mod
COc1ccccc1CCNCc1ccc(OC)c(OCc2ccccc2)c1,-,0,-4.8,0,0,0
O=C(NCc1ccco1)c1ccc(Cn2c(=O)c3ccccc3n(Cc3cccc(Cl)c3)c2=O)cc1,-,0,0,0,0,0
Cc1ccc2nc(NC(=O)Cn3cc4c(n3)CCCCC4)sc2c1,0,0,0,0,0,0
COc1ccc(CCNc2ncnc3c2oc2ccccc23)cc1OC,0,0,0,0,0,0
CCOc1ccc(-c2nnn(CC#N)n2)cc1OC,-,-,0,-,-,0
COc1ccc(CCNC(=O)c2cc(-c3ccc(C)c(C)c3O)n[nH]2)cc1OC,-,0,0,0,2.1,0
CC(C)c1ccc(N2C(=O)CSC23C(=O)N2CCCc4cccc3c42)cc1 (stereo not drawn),-,0,0,0,0,0
COc1cccc(CN2C(=O)C3CCCN3c3ccc(S(=O)(=O)N4CCOCC4)cc32)c1 (stereo not drawn),-,0,0,0,0,0
COc1ccc(C2=C(O)C(C)N(c3ccccc3)C2=N)cc1OC (stereo not drawn),-3.5,0,0,0,0,0
O=C(NNc1ccc([N+](=O)[O-])cc1)C12CC3CC(CC(C3)C1)C2,-,0,0,0,0,0
CC(C)(C)N(Cc1ccccc1)C(=O)c1ccc2c(c1)OCCO2,0,0,-4.3,0,0,0
C/C(N)=C(/C#N)C(=O)CSc1nc(C2CCCCC2)n(-c2ccccc2)n1,0,0,-5.1,0,0,0
CN1C(=O)CC(N2CCN(c3ccccc3)CC2)C1=O (stereo not drawn),-,-,0,-,-,0
COc1ccc(-n2c(Cc3cccn3C)nnc2SCC(=O)Nc2ccc(F)cc2F)cc1,0,0,-8.4,0,0,0
CN(C)/C=C/C(=O)c1cccc(Cl)c1,-,0,0,45.2,0,0
O=C(Nc1ccc(Cl)cc1)N1CCSCC1,0,0,-,44,0,-
Cc1ccc(CNc2nc(N)c([N+](=O)[O-])c(Nc3cccc(F)c3)n2)cc1,-,0,0,46,0,0
COc1ccc(CCNc2nc(C)nc3c2oc2ccccc23)cc1OC,-,0,0,0,2,0
Cc1[nH]n(-c2ccccc2)c(=O)c1C(c1ccc(O)c([N+](=O)[O-])c1)c1c(C)[nH]n(-c2ccccc2)c1=O,-,-,0,-,-,0
O=C(Nc1ccccc1)N1CCc2ccccc21,-,-,0,-,-,0
Cc1ccc(/C=C2\CCC3=C2OC(N)=C(C#N)C3c2ccc(C)cc2)cc1 (stereo not drawn),-,0,-6.5,0,0,0
CCCn1nc(NC(=O)c2cccs2)c2cc3ccccc3nc21,-,0,0,0,0,0
CCCCSc1ccc2nc(-c3ccc(C#N)cc3)cn2c1,-,0,0,0,0,2.45
CC(=O)Nc1ccc(OCC(O)Cn2c3ccccc3c3ccccc32)c(C)c1 (stereo not drawn),-,0,0,46,0,0
Oc1cccc(-c2nc3ccc4ccccc4c3c3c2CCC3)c1,-,55,0,44,0,0
SMILES,D1 allo mod,PostGolgi yeast,Cav32 inh,PostGolgi ctrl,PLAP act,DAT uptake mod
CC(=O)Nc1ccc(C(=O)CSc2ncn(-c3ccccc3)n2)cc1,0,0,0,35,0,0
CCCCCCN1C(=O)C(O)=C(C(C)=O)C1c1ccc(Cl)cc1 (stereo not drawn),0,0,-7.8,0,0,0
CCOc1ccc(-c2[nH]ncc2Oc2cccc(OC)c2)c(O)c1,-,85.7,0,75.1,2.6,0
COc1ccc(C(=O)Cn2c(N3CCOCC3)nc3ccccc32)cc1OC,-3,-,-,-,0,-
Nn1cc(-c2ccccc2)nc1SCC(=O)NCCN1C(=O)CSC1=O,0,0,0,0,0,0
CCOC(=O)C1=NN(C(=O)c2ccc(C)cc2)C(O)(c2ccc(Cl)cc2)C1 (stereo not drawn),-,0,-6.3,0,0,0
COc1cc(CNCCc2ccccc2)ccc1OCc1ccc(Cl)nc1,-,0,-,39,0,-
Cc1ccc(NC(=O)CCC(=O)NNC(=O)c2cccs2)cc1C,-,0,0,0,2,0

# Screening data: PubChem BioAssay, several laboratories
